In all, about 87,000 compounds went through this assay and about 540 (0.62%) were called active. No rule for the calls is given here. This excerpt belongs to a sample that is enriched for actives. Entries with a potency or affinity are not part of this list.
Assay: inhibitors of MT1-MMP promoter transcription, cell-based, luciferase reporter, luminescence (AID 618);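 also: actives suppress MT1-MMP promoter-driven transcription so potencies describe inhibitors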
Conditions: MT1-MMP promoter luciferase reporter cells

Structure (SMILES)	outcome
Cc1ccc(CS(=O)(=O)CCC(=O)NCc2ccc3c(c2)OCO3)cc1	inactive
Cc1ccc(C(=O)/C=C/Nc2ccccc2C(N)=O)cc1	inactive
C=CCn1c(=O)c2ccccc2n2c(SCc3csc(-c4ccccc4)n3)nnc12	inactive
CCCc1ccc(-c2cc(N)n[nH]2)cc1	inactive
Oc1ccc(Nc2nc(-c3ccc4ccccc4c3)cs2)cc1	active
CC(=O)c1c(C(C)=O)c(C)n(-c2nc(-c3ccc(Br)cc3)c(C)s2)c1C	inactive
Cc1nc2nc(-c3ccccc3)cn2nc1C	inactive
CCOc1ccc(C(=O)N2CCCC2)cc1OC	inactive
COc1ccc(N(C)S(=O)(=O)c2ccc3c(c2)oc(=O)n3C)cc1	inactive
COc1ccccc1Nc1nc(NCCO)c2ccccc2n1	inactive
CC(C)n1c(-c2ccc(N(C)C)cc2)nc2ccccc21	inactive
O=C(NC1CCN(Cc2ccccc2)CC1)C1CCN(S(=O)(=O)c2cccc3cccnc23)CC1	inactive
Cc1cc2nnc(SCC(=O)N3C(C)CCCC3C)n2c(N)n1 (stereo unspecified)	inactive
CCNc1nnc(-c2ccc(C)cc2)o1	inactive
Cc1csc(NC(=O)CSc2nnc(-c3ccoc3C)o2)n1	inactive
Clc1ccc(NC2=NCCCCC2)cc1	inactive
O=C(Nc1ccc(N2CCCCC2)cc1)c1ccc(F)cc1	inactive
O=C(CCn1c(=O)oc2ccccc21)Nc1cccc(Cl)c1	inactive
Cc1nc2ncnn2c(Nc2ccc3c(c2)OCO3)c1Cc1ccccc1	inactive
Cc1ccc(C)c(OCCCCn2ccnc2)c1	inactive
CCCCCCSC1=C(C#N)C(c2ccc(C)o2)CC(=O)N1 (stereo unspecified)	inactive
Cc1ccc(C(=O)CC2(O)C(=O)N(Cc3ccc4c(c3)OCO4)c3ccccc32)cc1 (stereo unspecified)	inactive
Cc1ccc(NC(=O)C2CCN(C(=O)NC3CCCCC3)CC2)cc1	inactive
C=CS(=O)(=O)c1ccc(Oc2ccc(S(=O)(=O)C=C)cc2)cc1	active

Structure (SMILES)	outcome
CN(C(=O)c1ccco1)c1nnc(C23CC4CC(CC(C4)C2)C3)s1	inactive
O=C(C1CCCCC1)N(Cc1ccccc1)c1ccccn1	inactive
Cn1cccc1C(=O)NC(=O)COC(=O)CC12CC3CC(CC(C3)C1)C2	inactive
O=S(=O)(NCCSc1nc2ccccc2o1)c1ccccc1	inactive
Cn1cccc1C(=O)OCc1csc(-c2ccccc2)n1	inactive
c1ccc(C2C3=C(CCCC3)Nc3ncnn32)cc1 (stereo unspecified)	inactive
CCOc1cccc(C(=O)Nc2nccs2)c1	inactive
CCN1CCN(CCNC(=O)CS(=O)(=O)Cc2nc(-c3ccc(C)cc3)oc2C)CC1	inactive
O=c1[nH]c(=O)n([C@H]2C[C@H](O)[C@@H](CO)O2)cc1C(F)(F)F	inactive
CCOC(=O)c1ccc2nc(NC(=O)c3cccs3)sc2c1	inactive
CN(C)S(=O)(=O)c1ccc(C(=O)OCC(=O)NC(=O)NCc2ccccc2)cc1	inactive
Cc1cccc(NC(=O)c2cnc3ccccn3c2=O)c1	inactive
COC(=O)c1ccc(Cn2nc(C(F)(F)F)cc2C)cc1	inactive
O=C(O)Cc1ccc(C(=O)c2cccs2)s1	inactive
Cc1ccc(S(=O)(=O)N(CC(=O)N2CCC(C(N)=O)CC2)Cc2ccc(F)cc2)cc1	inactive
CN(C)c1ccc(NC(=O)CN2CCN(CC(=O)Nc3ccc(F)cc3)CC2)cc1	inactive
CC(C)Cc1ccc(S(=O)(=O)N2CCOCC2)cc1	inactive
CC1(C)CC(=O)N(c2ccccc2)C1(C)O (stereo unspecified)	inactive
Cc1[nH]nc2c1C(C(C)C)C(C#N)=C(N)O2 (stereo unspecified)	inactive
Cc1nc2c(ccc3nc(NC(=O)c4ccc(S(=O)(=O)N(C)C)cc4)sc32)s1	inactive
c1ccc(-c2cn3c4c(sc3n2)CCCC4)cc1	active
CCOC(=O)c1c(C)oc2c(F)c(F)c(F)c(F)c2c1=O	active
Cc1ccc(-c2nc(NC(=O)CSc3nnc(C)s3)ns2)cc1	inactive
CC1=CC(C)(C)N(S(=O)(=O)c2ccc(C)cc2)c2ccc(C)cc21	active

Structure (SMILES)	outcome
O=C(O)c1cc(/C=N\O)ccc1OCc1ccccc1	inactive
COc1ccc(-c2nnc(-c3ccc(N)cc3)o2)cc1	inactive
COc1ccc(S(=O)(=O)Nc2cc(Cl)ccc2OC)cc1	active
CCCOc1ccc2ccccc2c1/C=N/n1c(C)nnc1-n1nc(C)cc1C	active
O=C(c1cccnc1)N1CCCc2ccccc21	inactive
COc1ccc2c(=O)c(-c3nc(C)cs3)coc2c1	active
COc1cc(-c2nnc3n2N=C(c2ccccc2)CS3)cc(OC)c1OC	active
O=C(NCc1cccs1)c1cc(-c2cccc(Cl)c2)on1	inactive
c1ccc(-c2noc(-c3cccnc3)n2)nc1	inactive
CCOC(=O)c1c(C)c(C(=O)Nc2ccc3c(c2)OCO3)c(C)n1C	inactive
COc1cc(C2C(C#N)=C(N)Oc3cc(N(C)C)ccc32)cc2c1OCO2 (stereo unspecified)	active
Cc1sc(NC(=O)c2ccccc2)c(C(=O)NC(C)C)c1C	inactive
CCCCn1nnc(NC(=O)c2ccc(-c3ccccc3)cc2)n1	inactive
CCOC(=O)C(NS(=O)(=O)c1ccc(Br)cc1)C(C)C (stereo unspecified)	inactive
CN1/C(=C\C(=O)c2ccco2)C(C)(C)c2ccccc21	inactive
O=C(NC1CCN(C(=O)N2c3ccccc3Sc3ccccc32)CC1)c1ccco1	inactive
Cc1nc(CSc2nc3[nH]ncc3c(=O)n2-c2ccccc2)cs1	inactive
CCOc1ccc(NC(=O)CCCc2cc(-c3ccc(OCC)cc3)on2)cc1	inactive
COc1ccc(OC)c(NC(=O)c2ccc(NS(=O)(=O)c3c(C)noc3C)cc2)c1	inactive
COCCCNC(=O)Cn1nnc(-c2ccccc2NC(=O)c2ccccc2F)n1	inactive
CC(=O)Nc1ccc(NC(=O)c2ccccc2C)cc1	inactive
O=C(N1CCCC1)N1CCN(c2ncnc3c(-c4ccc(Cl)cc4)nsc23)CC1	inactive
Cc1ccc(C)c2[nH]c(=O)c(CCNC(=O)C(C)(C)C)cc12	inactive
